The values that follow come from PubChem BioAssay (EPA / NIEHS).

Read-out in assay [1]: Human Leukocyte Antigen - DR isotype (HLADR), HLA-DRA (gene 3122)
The assay can be described thus: BSK_BE3C_HLADR: BioMAP Diversity Plus: BE3C Assay for Human Leukocyte Antigen - DR isotype (HLADR) Biomarker Activity (AID 2283032). The settings on record: primary human bronchial epithelial cells; actives raise or lower the signal. A digest of the protocol: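 Human primary bronchial epithelial cells in the BE3C system were exposed to chemicals for 24 h, after which HLA-DR levels were quantified by ELISA. Activity was fitted bidirectionally, gain or loss of signal, against DMSO as negative control and baseline.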

Read-out in assay [2]: Low-density lipoprotein receptor (LDLR), LDLR (gene 3949)
Briefly: BSK_CASM3C_LDLR: BioMAP Diversity Plus: CASM3C Assay for Low-density lipoprotein receptor (LDLR) Biomarker Activity (AID 2283045).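 Also: LDLR protein level on the cell surface quantified by ELISA.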 The settings on record: primary human coronary artery smooth muscle cells; actives raise or lower the signal.

Read-out in assay [3]: CD40, CD40 (gene 958)
The assay can be described thus: BSK_LPS_CD40: BioMAP Diversity Plus: LPS Assay for CD40 Biomarker Activity (AID 2283076). Particulars: primary human HUVEC with PBMC; actives raise or lower the signal. A digest of the protocol:
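ELISA readout of CD40 in HUVEC/PBMC co-culture (BSK_LPS system), 24 h post-dosing; bidirectional curve fit, DMSO baseline; parallel SRB total-protein staining for cytotoxicity.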

Read-out in assay [4]: E-selectin (Homo sapiens) (UniProt P16581)
The assay can be described thus: BSK_LPS_Eselectin: BioMAP Diversity Plus: LPS Assay for Eselectin Biomarker Activity (AID 2283077). The settings on record: primary human HUVEC with PBMC; actives raise or lower the signal. The essentials:
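ELISA readout of E-selectin, 24 h post-dose, HUVEC + PBMC co-culture (LPS system). Gain or loss of signal vs DMSO baseline, bidirectional fit.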

Read-out in assay [5]: Interleukin-8 (IL8), CXCL8 (gene 3576)
Briefly: BSK_LPS_IL8: BioMAP Diversity Plus: LPS Assay for Interleukin-8 (IL8) Biomarker Activity (AID 2283078). The settings on record: primary human HUVEC with PBMC; actives raise or lower the signal. The essentials:
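HUVEC + PBMC co-culture, LPS-activated; test chemicals dosed, IL-8 read by ELISA at 24 h. Bidirectional curve fit vs DMSO baseline (gain or loss of signal).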

The nature of assay [6]: BSK_LPS_SRB: Viability Assessment in the BioMAP Diversity Plus: LPS Assay (AID 2283079).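 Also: total protein by sulforhodamine B absorbance as a cytotoxicity measure; measured one day after compound addition; fitted in both directions against DMSO so loss or gain of signal counts.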 The settings on record: primary human HUVEC with PBMC. The essentials: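 HUVEC + PBMC co-culture, LPS-stimulated; compound 24 h. 10% TCA fix, 0.1% SRB stain, A560. Bidirectional fit vs DMSO.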
Read-out in assay [7]: Macrophage colony-stimulating factor (MCSF), CSF1 (gene 1435)
The assay can be described thus: BSK_LPS_MCSF: BioMAP Diversity Plus: LPS Assay for Macrophage colony-stimulating factor (MCSF) Biomarker Activity (AID 2283083). The settings on record: primary human HUVEC with PBMC; actives raise or lower the signal. A digest of the protocol: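 HUVEC + PBMC co-culture (human primary), 24 h post-dose; M-CSF by ELISA; gain/loss of signal fitted bidirectionally vs DMSO baseline.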

Read-out in assay [8]: Tissue Factor, F3 (gene 2152)
Briefly: BSK_LPS_TissueFactor: BioMAP Diversity Plus: LPS Assay for Tissue Factor Biomarker Activity (AID 2283084). Particulars: primary human HUVEC with PBMC; actives raise or lower the signal. The essentials:
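HUVEC/PBMC co-culture, LPS-activated; CD142 ELISA read 24 h post-dose; bidirectional curve fit vs DMSO negative control.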

Read-out in assay [9]: Tumor necrosis factor (Homo sapiens) (UniProt P01375)
Briefly: BSK_LPS_TNFa: BioMAP Diversity Plus: LPS Assay for Tumour Necrosis Factor alpha (TNFa) Biomarker Activity (AID 2283085). Particulars: primary human HUVEC with PBMC; actives raise or lower the signal. The essentials: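 Human umbilical vein endothelial cells co-cultured with PBMC were exposed to test chemical and TNFa measured by ELISA 24 h after dosing. Bidirectional curve fitting was done relative to DMSO as negative control and baseline.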

Read-out in assay [10]: Vascular cell adhesion molecule 1 (VCAM1), VCAM1 (gene 7412)
The assay can be described thus: BSK_LPS_VCAM1: BioMAP Diversity Plus: LPS Assay for Vascular cell adhesion molecule 1 (VCAM1) Biomarker Activity (AID 2283086). Particulars: primary human HUVEC with PBMC; actives raise or lower the signal. A digest of the protocol:
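Human umbilical vein endothelial cells co-cultured with peripheral blood mononuclear cells under LPS stimulation were exposed to test chemical for 24 h. VCAM-1 levels were then measured by ELISA, with bidirectional curve fitting relative to DMSO as negative control and baseline.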

Read-out in assay [11]: CD38, CD38 (gene 952)
Briefly: BSK_SAg_CD38: BioMAP Diversity Plus: SAg Assay for CD38 Biomarker Activity (AID 2283087). The settings on record: primary human HUVEC with PBMC; actives raise or lower the signal. The essentials: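 Fluorescence ELISA of cell-surface CD38 served as the read-out, with either increase or decrease fitted against DMSO controls. Cells were a human umbilical vein endothelium plus PBMC co-culture under SEB/TSST-1 stimulation, measured 24 h after dosing.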

Read-out in assay [12]: CD40, CD40 (gene 958)
Briefly: BSK_SAg_CD40: BioMAP Diversity Plus: SAg Assay for CD40 Biomarker Activity (AID 2283088). The settings on record: primary human HUVEC with PBMC; actives raise or lower the signal. The essentials:
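HUVEC/PBMC co-culture, 24 h post-dose; CD40 by ELISA, fluorescence intensity; bidirectional fit vs DMSO negative control.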

Read-out in assay [13]: CD69, CD69 (gene 969)
Briefly: BSK_SAg_CD69: BioMAP Diversity Plus: SAg Assay for CD69 Biomarker Activity (AID 2283089).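 As to AC50: cell surface CD69 protein quantified by ELISA with fluorescence detection.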 The settings on record: primary human HUVEC with PBMC; actives raise or lower the signal. The essentials: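 ELISA, fluorescence read-out: CD69 on human umbilical vein endothelial cell + PBMC co-culture, 24 h post-dosing. Gain or loss of signal fitted bidirectionally against DMSO baseline.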

Read-out in assay [14]: Monocyte Chemoattractant Protein-1 (MCP1), CCL2 (gene 6347)
Briefly: BSK_SAg_MCP1: BioMAP Diversity Plus: SAg Assay for Monocyte Chemoattractant Protein-1 (MCP1) Biomarker Activity (AID 2283090). Particulars: primary human HUVEC with PBMC; actives raise or lower the signal. The essentials: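 MCP-1 levels in the endothelial–PBMC SAg co-culture were quantified by ELISA at 24 h post-dosing; both increases and decreases versus DMSO scored. Cytotoxicity monitored by SRB total protein in parallel cultures.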

Read-out in assay [15]: Monokine induced gamma interferon (MIG), CXCL9 (gene 4283)
Briefly: BSK_SAg_MIG: BioMAP Diversity Plus: SAg Assay for Monokine induced gamma interferon (MIG) Biomarker Activity (AID 2283092). Particulars: primary human HUVEC with PBMC; actives raise or lower the signal. A digest of the protocol: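 ELISA readout of MIG/CXCL9; primary human umbilical vein endothelial cells co-cultured with peripheral blood mononuclear cells; 24 h post-dose; gain/loss fit vs DMSO baseline.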

The nature of assay [16]: BSK_SAg_PBMCCytotoxicity: PBMC Cytotoxicity Assessment in the BioMAP Diversity Plus: SAg Assay (AID 2283093).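 Also: PBMC viability measured as Alamar Blue reduction fluorescence at 546/580 nm; fitted both ways against DMSO so a hit may be loss or gain of signal.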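 As to AC50: PBMC superantigen activated with SEB plus TSST-1 one hour after compound addition.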 Particulars: primary human HUVEC with PBMC. The essentials:
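Compound added to 75,000 PBMC/well for 1 h; SEB and TSST-1 then added at 20 ng/mL final each; 90 h incubation; Alamar Blue 6 h; read 546/580 nm ex/em. Activity fitted bidirectionally relative to DMSO baseline.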

Read-out in assay [17]: Interleukin-8 (IL8), CXCL8 (gene 3576)
Briefly: BSK_SAg_IL8: BioMAP Diversity Plus: SAg Assay for Interleukin-8 (IL8) Biomarker Activity (AID 2283094). The settings on record: primary human HUVEC with PBMC; actives raise or lower the signal. A digest of the protocol:
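Human umbilical vein endothelial cells co-cultured with peripheral blood mononuclear cells; IL-8 measured by ELISA 24 h after chemical dosing. Bidirectional concentration-response fitting used DMSO as negative control and activity baseline.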

Assay [18] can be described thus: BSK_SAg_Proliferation: Cell Proliferation Assessment in the BioMAP Diversity Plus: SAg Assay (AID 2283095).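 Also: relative cell number as total protein by SRB absorbance in sub-confluent culture.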 Particulars: primary human HUVEC with PBMC. A digest of the protocol: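 Human umbilical vein endothelial cells co-cultured with peripheral blood mononuclear cells; total protein measured by sulforhodamine B staining (0.1% SRB after 10% TCA fixation), absorbance at 560 nm, at 96 h. Bidirectional fit against DMSO baseline.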

Assay [19] can be described thus: BSK_SAg_SRB: Viability Assessment in the BioMAP Diversity Plus: SAg Assay (AID 2283096).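 Also: cells read one day after compound addition; hits may be either gain or loss of signal compared with DMSO.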 Particulars: primary human HUVEC with PBMC. The essentials:
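Total protein by sulforhodamine B staining, 24 h after dosing, in HUVEC–PBMC co-culture; DMSO-referenced bidirectional fitting.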

Assay [20] is described as follows: CCTE_Harrill_HTTr_Viability_MCF7: CCTE's 6-hour Cell Viability Assessment for the High-Throughput Transcriptomics (HTTr) Platform, in MCF-7 cells cultured in DMEM + 10% fetal bovine serum, Harrill Lab (AID 2284010). The essentials: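 Membrane integrity was scored by high-content imaging of propidium iodide dye exclusion after a 6 h exposure across an eight-point dilution series. Data were fitted bidirectionally relative to DMSO as negative control and baseline.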

For orientation: AC50 means the concentration giving half of the maximal activity seen.

Where “and” joins values, the source holds several entries; their conditions need not be identical. Equal values may be shown once. Calls of active or inactive are those of the source. The calls were made as follows: active = hit-call score of the fitted dose curve at least 0.9, where 1 is the maximum; inactive = score below 0.9.

Sequence of E-selectin (Homo sapiens) (P16581 whole entry, looked up): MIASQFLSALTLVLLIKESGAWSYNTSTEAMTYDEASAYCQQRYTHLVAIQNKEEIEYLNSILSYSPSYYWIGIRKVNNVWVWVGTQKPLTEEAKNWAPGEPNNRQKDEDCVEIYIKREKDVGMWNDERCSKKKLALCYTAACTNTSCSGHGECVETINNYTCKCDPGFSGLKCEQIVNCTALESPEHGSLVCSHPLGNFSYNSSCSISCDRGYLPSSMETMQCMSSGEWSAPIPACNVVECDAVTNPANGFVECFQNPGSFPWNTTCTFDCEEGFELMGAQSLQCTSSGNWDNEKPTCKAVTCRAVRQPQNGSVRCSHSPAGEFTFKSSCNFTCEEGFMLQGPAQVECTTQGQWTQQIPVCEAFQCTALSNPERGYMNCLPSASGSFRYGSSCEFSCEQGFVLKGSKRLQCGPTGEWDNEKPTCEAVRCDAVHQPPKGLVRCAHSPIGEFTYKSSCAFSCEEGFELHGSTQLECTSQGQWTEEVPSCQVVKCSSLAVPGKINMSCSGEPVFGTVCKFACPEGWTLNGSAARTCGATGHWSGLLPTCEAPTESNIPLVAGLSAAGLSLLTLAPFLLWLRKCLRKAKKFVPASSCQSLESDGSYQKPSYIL
Sequence of Tumor necrosis factor (Homo sapiens) (P01375 whole entry, looked up): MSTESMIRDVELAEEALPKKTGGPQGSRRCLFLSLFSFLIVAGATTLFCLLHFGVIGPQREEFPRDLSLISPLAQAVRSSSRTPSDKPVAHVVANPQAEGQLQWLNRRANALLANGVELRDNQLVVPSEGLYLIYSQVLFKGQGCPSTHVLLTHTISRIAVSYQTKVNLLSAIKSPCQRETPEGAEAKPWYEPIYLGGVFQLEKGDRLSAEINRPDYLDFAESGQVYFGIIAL

For the compound `Oc1ccc(C2(c3ccc(O)cc3)c3ccccc3-c3ccccc32)cc1`, the AC50 in assay [1] is 0.15 µM (active); in [2], 29.5 µM (active) and 28.9 µM (active); in assay [3] it was 12.1 µM (active) and 10.1 µM (active); in assay [4], 31.6 µM (active) and 33.9 µM (active); in assay [5], 28.9 µM (active) and 28.2 µM (active); in assay [6] it was 13.7 µM (active) and 14.4 µM (active). Besides, the AC50 in assay [7] was 33.9 µM (active) and 33.6 µM (active); in [8] it was 32 µM (active) and 29.5 µM (active); in assay [9] it was 30.9 µM (active) and 36.3 µM (active); in [10], 15.9 µM (active) and 22 µM (active); in assay [11], 8.99 µM (active) and 9.75 µM (active); in [12], 11.7 µM (active) and 12.5 µM (active). Also, the AC50 in assay [13] is 10.6 µM (active) and 9.45 µM (active); in [14], 11.8 µM (active) and 11.2 µM (active); in assay [15], 12.4 µM (active) and 11.5 µM (active); in assay [16] it was 12.1 µM (active) and 12.3 µM (active); in assay [17], 8.55 µM (active) and 9.2 µM (active); in assay [18], 9.89 µM (active) and 9.81 µM (active). For the same compound, the AC50 in assay [19] was 15.9 µM (active) and 15.6 µM (active).

Turning to `O=c1[nH]c(Cl)c(Cl)cc1Cl`, the outcome in assay [1], in [2], in assay [3], in assay [4], in assay [5] and in assay [6] was inactive. For the same compound, the result in assay [7], in assay [8], in assay [9], in assay [10], in assay [11] and in [12] was inactive. Besides, the outcome in assay [13], in assay [14], in [15], in [16], in assay [17] and in assay [18] was inactive. Moreover, the result in assay [19] and in assay [20] was inactive.

On to `CCC(C)(C)O`, for which, in assay [20], the outcome was inactive.

For the compound `CC(C)(C)C(O)C(Oc1ccc(-c2ccccc2)cc1)n1cncn1` (stereo not drawn), the outcome in [1], in assay [3], in [4], in assay [5], in assay [6] and in [7] was inactive. Besides, the result in [8], in [9], in assay [10], in [11], in assay [12] and in assay [13] was inactive. Moreover, the result in [14], in assay [15], in assay [16], in assay [17], in assay [18] and in [19] was inactive. In [20], the result was inactive. Further, the AC50 in [2] is 20 µM (active).

On to `CC(C)(c1cc(Cl)c(O)c(Cl)c1)c1cc(Cl)c(O)c(Cl)c1`, for which the AC50 in assay [1] was 9.27 µM (active); in assay [3] it was 17.3 µM (active); in [5] it was 32.5 µM (active); in assay [6], 31.7 µM (active); in assay [7], 17.2 µM (active); in assay [8], 31.3 µM (active). The AC50 in assay [9] was 31.4 µM (active); in [10], 29.8 µM (active); in [11], 26.6 µM (active); in assay [13], 26.3 µM (active); in [14], 31.9 µM (active); in assay [16], 36.3 µM (active). The AC50 in assay [17] was 31 µM (active); in assay [18], 25.9 µM (active).

For the compound `C[N+](C)(C)CC(=O)[O-]`, the result in [20] was inactive.

For `CCCCCCCCCCCC#N`, the outcome in [1], in assay [2], in [6], in assay [15] and in assay [19] was inactive. Moreover, the AC50 was 30.8 µM (active) in [3]; 31.5 µM (active) in assay [4]; 29 µM (active) in assay [5]; 38 µM (active) in assay [7]; 24.1 µM (active) in assay [8]; 36.4 µM (active) in assay [9]. Besides, the AC50 was 33.6 µM (active) in assay [10]; 35.6 µM (active) in assay [11]; 27.7 µM (active) in assay [12]; 33.7 µM (active) in assay [13]; 33 µM (active) in assay [14]; 32 µM (active) in [16]. Besides, the AC50 in assay [17] is 32.7 µM (active).
